D1 agonist: agonists of human D1 dopamine receptor. P21728. HEK293 T-REx D1 cells, calcium flux, agonist mode. activation, % at 2 µM. 360,000 compounds, 1% hits; note: 0% is about no effect
Target sequence (P21728 whole entry, looked up): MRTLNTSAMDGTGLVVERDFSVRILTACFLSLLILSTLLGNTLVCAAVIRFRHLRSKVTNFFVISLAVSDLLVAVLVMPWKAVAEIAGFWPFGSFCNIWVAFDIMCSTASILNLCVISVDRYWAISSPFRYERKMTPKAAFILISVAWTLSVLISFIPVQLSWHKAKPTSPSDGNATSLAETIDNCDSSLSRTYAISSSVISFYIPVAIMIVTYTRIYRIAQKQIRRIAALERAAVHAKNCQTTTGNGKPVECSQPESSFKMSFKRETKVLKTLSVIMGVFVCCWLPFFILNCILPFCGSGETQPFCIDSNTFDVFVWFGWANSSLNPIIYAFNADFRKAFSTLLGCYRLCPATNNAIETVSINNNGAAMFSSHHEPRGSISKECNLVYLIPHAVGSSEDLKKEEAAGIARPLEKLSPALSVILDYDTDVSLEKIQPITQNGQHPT
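Tetracycline-induced HEK293 TREx D1 cells, force-coupled to calcium signalling, were dye-loaded with a no-wash calcium kit. Compound was pin-added after a 10 s baseline. Fluorescence was read kinetically at 1 cycle/s for 180 s, with calcium rises flagged as agonism.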
D1 PAM: potentiators of human D1 dopamine receptor; 360,000 compounds, 0.036% hits; AID 504651; potentiation, % at 10 µM; HEK293 TREx D1 cells, calcium flux, dopamine EC20 potentiation; P21728; in the data active = potentiation above about 30%; note: 0% is about no effect
TRHR agonist: agonists of human TRH receptor. 360,000 compounds, 0.18% hits. AID 493084. TRHR cells, calcium flux fluo-8, FDSS agonist mode. activation, % at 2 µM; note: 0% is about no effect
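TRHR-expressing cells loaded with fluo-8 calcium dye; 23 nL library compound pin-transferred, kinetic FDSS fluorescence (Ex 480/Em 530) recorded about 180 s for agonist-induced calcium release, before a 10 nM TRH EC20 addition for potentiator mode.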
TRHR enhancer: allosterically enhances the human TRH receptor; P34981; TRHR cells, fluo-8 calcium fluorescence, EC20 TRH enhancement; enhancement, % at 2 µM; 360,000 compounds, 0.66% hits; AID 493056; in the data active = enhancement above about 30%; note: 0% is about no effect
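Enhancer read-out: after compound pinning and an initial kinetic agonist-mode read, an EC20 of TRH (10 nM final) was injected and fluo-8 calcium signal (Ex 480/Em 530) followed at 1 s/cycle for 100 cycles in TRHR-expressing cells.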
D1 antag: human D1 dopamine receptor antagonism. P21728. HEK293 TREx D1 cells, calcium flux, dopamine EC80; hits give low values. activity change, negative = inhibition, % at 10 µM. 360,000 compounds, 3.2% hits; in the data active = activity change below about -30%; note: % is set by controls: 0 for no effect and ±100 for the full control effect
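After overnight tetracycline induction at 30 C, force-coupled D1 HEK293 cells took up a no-wash calcium dye at room temperature. Compounds were added and monitored 180 s, and the response to EC80 dopamine was then recorded.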
* marks the source's active call; other numbers are inactive results; . = no result given. Shown are actives, neighbours in structure and some others; about 4.6% of the full set was active somewhere. Cut-off read from the data, not from the text of the source, unless noted: active = activation above about 30%; inactive = the rest.

SMILES | D1 agonist | D1 PAM | TRHR agonist | TRHR enhancer | D1 antag
Cc1cc(Cl)ccc1OCC(=O)N1CCC(c2nc3ccccc3o2)CC1 | 3 | 0 | 0 | -17 | -9
COCCNC(=O)CSc1nc(-c2cc(OC)c(OC)c(OC)c2)[nH]c1-c1ccc(Cl)cc1 | 1 | -5 | 0 | 9 | -6
Cc1ccc(NC(=O)Cn2ncn3c(cc4ccccc43)c2=O)cc1C | 2 | -2 | 0 | 0 | 1
O=S(=O)(c1ccc2c(c1)OCCO2)N1CCN(S(=O)(=O)c2cc(F)c(F)cc2F)CC1 | 3 | 2 | 0 | -1 | -5
CN(C)CCN(C)Cc1ccccc1Sc1cccc2ccccc12 | 51* | -15 | 1 | 4 | -36*
CCOc1ccc(CCNC(=O)CCc2c(C)nc3c4c(C)cc(C)nc4nn3c2C)cc1 | -1 | -3 | -2 | 15 | -36*
O=C(O)CCc1ccc(S(=O)(=O)Nc2cc(C(F)(F)F)ccc2N2CCCC2)cc1 | 1 | -2 | 0 | 7 | 4
Oc1ccc(Cl)cc1CNCc1ccc(Cl)nc1 | 42* | -2 | 3 | 3 | .
c1ccc(SCCCCNC2CCCC2)cc1 | 11 | -8 | 2 | -5 | -10
COc1ccc(C)cc1NC(=O)CN(c1ccc(F)cc1)S(C)(=O)=O | -1 | 1 | -1 | 10 | 2
O=S(=O)(Nc1cccc(S(=O)(=O)N2CCOCC2)c1)c1ccc(Cl)s1 | 2 | -5 | 1 | 6 | 3
CCC(=O)c1ccc(OCC(O)CNCCc2ccc(Cl)cc2)cc1 (stereo not given) | 62* | -6 | 6 | 15 | -15
CC(C)(C)c1ccc(OCCNCc2ccccc2)cc1 | 43* | 23 | 1 | 13 | 10
CCCc1cc(-c2n[nH]c(=S)n2CC)cs1 | 2 | -12 | -1 | -2 | -15
O=C(NCc1ccc(F)cc1)c1ccc(N2CCOCC2)c([N+](=O)[O-])c1 | -1 | -5 | 0 | 3 | 1
CC1CCN(CCNC(=O)CCS(=O)(=O)c2ccc(Br)cc2)CC1 | 1 | -6 | 0 | 2 | -43*
COC(=O)C1=NN(C(=O)c2ccc(Br)cc2)C(O)(C(C)(C)C)C1 (stereo not given) | 32* | 1 | 9 | -8 | -5
O=C(O)C(c1ccccc1)N1C(=O)/C(=C\c2ccc(O)c(O)c2)SC1=S (stereo not given) | 23 | 1 | 32* | -3 | -3
COc1ccccc1CN(C)CC(=O)Nc1cccc2ccccc12 | -3 | 9 | -1 | 5 | 7
CCCCNCCOCCOc1ccc(Cl)cc1Br | 14 | -3 | 0 | 3 | -41*
Cc1cccc(OCc2nnc(SCC(=O)Nc3cccc(C(=O)N4CCOCC4)c3)n2C)c1C | 2 | -2 | 0 | 4 | -42*
Cc1cccc(C)c1OCc1cc(C(=O)N2CCC(c3ccncc3)CC2)no1 | 12 | -6 | -1 | 5 | -42*
COc1cc(/C=N/NC(=O)c2ccc(CSc3nc4ccccc4[nH]3)cc2)cc(OC)c1OC | 11 | -10 | -1 | 4 | -33*
COc1ccc(OCCSc2ncccn2)cc1 | 2 | 1 | -1 | 31* | -6
COc1ccccc1C1CC(=O)N(c2cccc(C(F)(F)F)c2)C2=C1C(=O)OC2 (stereo not given) | 2 | -3 | 10 | -9 | -1
SMILES | D1 agonist | D1 PAM | TRHR agonist | TRHR enhancer | D1 antag
Cc1oc2ccc(O)c(CN3CCCCCC3)c2c1C(=O)Nc1cccc(Cl)c1C | 21 | -4 | -1 | 1 | -2
CCOc1ccccc1C(=O)NCC(=O)NNC(=O)c1cccc(S(=O)(=O)Nc2ccc(OC)cc2)c1 | 1 | -5 | 0 | 2 | -20
Cc1[nH]c(=O)c(C#N)c(C)c1Cc1ccc(Cl)cc1Cl | 0 | 6 | -1 | 0 | -62*
OC(CNCCc1ccc(Cl)cc1)COc1ccc2ccccc2c1 (stereo not given) | 33* | -1 | 1 | -2 | 7
CCOC(=O)Cc1csc(NC(=O)c2cccc([N+](=O)[O-])c2)n1 | 9 | -10 | 0 | 1 | -31*
Cc1ccc(S(=O)(=O)NCC(=O)NCC(=O)OCc2c(F)cccc2Cl)cc1 | 13 | -6 | -1 | 9 | -62*
N#Cc1ccc(Oc2c(Cl)cncc2Cl)cc1 | 4 | -3 | 0 | 37* | 7
COc1ccc(CCNC(=O)c2ccc3c(c2)CCN3S(=O)(=O)c2ccc(C)cc2)cc1 | 3 | -3 | 1 | 2 | -15
CCOC(=O)Cc1csc(NC(=O)Nc2cccc(OC)c2)n1 | 14 | -4 | -2 | -2 | -33*
Cc1cccc(OCC(=O)N2CCC(c3nc4ccccc4o3)CC2)c1C | -1 | 1 | 0 | 5 | -11
C=CCn1c(=O)/c(=C/c2ccc(O)cc2)s/c1=C(/C#N)c1nnc2n1CCCCC2 | 50* | 1 | 30* | -6 | -1
CC1CN(C(=O)Nc2ccc3snnc3c2)c2ccccc21 (stereo not given) | 4 | -7 | 1 | -1 | -63*
COc1ccc(N2CCN(C(=O)CCc3c(C)nc4cc(-c5ccc(Cl)cc5)nn4c3C)CC2)cc1 | 1 | -7 | 0 | 0 | -39*
O=C1Cc2ccccc2Sc2ccccc21 | 1 | 1 | 0 | 0 | 5
O=C(Nc1ccc(Br)cc1)c1cc(S(=O)(=O)N2CCc3ccccc32)ccc1F | 7 | -3 | 1 | 1 | -50*
Cc1ccccc1C(=O)Nc1cccc(OCc2cc(=O)n3c4c(sc3n2)CCCC4)c1 | 3 | -2 | -1 | 32* | -15
O=C(Nc1ccc(Cl)cc1Cl)c1cc(S(=O)(=O)N2CCC3(CC2)OCCO3)ccc1F | 2 | -3 | 0 | -3 | -41*
N#Cc1c(NC(=O)Cn2cnc3ccccc3c2=O)oc(-c2ccccc2)c1-c1ccccc1 | 4 | -11 | 0 | -5 | -55*
O=S(=O)(Cc1ccc(Cl)cc1)N1CCCCCC1 | 3 | 2 | 0 | -2 | 3
Cc1ccc(Nc2c(-c3c[nH]c4ccccc34)nc3ccccn23)cc1 | 4 | -1 | 0 | 4 | 5
CCOc1ccc(C2c3c(oc4ccccc4c3=O)C(=O)N2Cc2ccc3c(c2)OCO3)cc1 (stereo not given) | -1 | 2 | 0 | -3 | 2

Assay outcomes deposited in PubChem BioAssay by National Center for Advancing Translational Sciences (NCATS).
